hNpr1 antagonist = Natriuretic polypeptide receptor (hNpr1) antagonism - Primary qHTS. HEK293 hNpr1 GloSensor cGMP, ANP-stimulated luminescence. Potency, µM (highest dose often 46.3 µM), hits mostly inhibitors. 76,000 compounds, 1.6% hits. Atrial natriuretic peptide receptor 1 (Homo sapiens), P16066; calls by dose curve; also: nearly all actives have a fitted effect of over 60% in size
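HEK293 cells stably expressing human Npr1 and cGMP GloSensor pGS-40F, loaded 2 h with 2% GloSensor reagent, given compound 30 min at room temperature. Luminescence read before and 20 min after 0.1 nM hNppA.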
3T3 cytotox = Cytotoxic Profiling in NIH 3T3 Cell Line of Diverse Libraries Using Quantitative High-Throughput Screening. 94,000 compounds, 4.3% hits. NIH 3T3 viability, CellTiter-Glo ATP luminescence, 48-72 h. Potency, µM (doses to about 96.7 µM), hits mostly inhibitors; also: nearly all actives have a fitted effect of over 55% in size
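Cells were seeded at 400 per well, treated with pin-transferred compound, and kept 48 or 72 hr at 37 °C before CellTiter-Glo addition and luminescence imaging of cellular ATP.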
HEK cytotox = Cytotoxic Profiling in HEK 293 Cell Line of Diverse Libraries Using Quantitative High-Throughput Screening. Potency, µM (highest dose often 115 µM), hits mostly inhibitors. HEK 293 viability, ATP luminescence (CellTiter-Glo), 48-72 h. 94,000 compounds, 6.6% hits; also: nearly all actives have a fitted effect of over 60% in size
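Cytotoxicity was scored by loss of ATP-coupled luminescence (CellTiter-Glo) in HEK 293 cells. Compound treatment ran 48 or 72 hr at 37 degree Celsius, 5% CO2, 95% humidity.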
FLuc inh = Firefly luciferase inhibition profiling of diverse chemical library using quantitative high-throughput screening; purified P. pyralis luciferase, luminescence, biochemical; Potency, µM (doses to about 115 µM), hits mostly inhibitors; 76,000 compounds, 2.5% hits; AID 1347043, 2019; also: nearly all actives have a fitted effect of over 65% in size
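Biochemical qHTS: compound (6-point titration) added to 10uM D-luciferin plus 10uM ATP in Tris acetate pH 7.5 buffer with Mg, Tween-20 and BSA, then purified enzyme at 10nM; light output imaged.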
GPT2 inh = Primary qHTS assay for inhibitors of Glutamate pyruvate transaminase 2 (GPT2); Alanine aminotransferase 2 (Homo sapiens), Q8TD30; Recombinant GPT2, coupled pyruvate oxidase/HRP Amplex Red fluorescence; Potency, µM (doses to about 57.7 µM), hits mostly inhibitors; 100,000 compounds, 0.25% hits; also: nearly all actives have a fitted effect of over 60% in size
Target sequence (Q8TD30 whole entry, looked up): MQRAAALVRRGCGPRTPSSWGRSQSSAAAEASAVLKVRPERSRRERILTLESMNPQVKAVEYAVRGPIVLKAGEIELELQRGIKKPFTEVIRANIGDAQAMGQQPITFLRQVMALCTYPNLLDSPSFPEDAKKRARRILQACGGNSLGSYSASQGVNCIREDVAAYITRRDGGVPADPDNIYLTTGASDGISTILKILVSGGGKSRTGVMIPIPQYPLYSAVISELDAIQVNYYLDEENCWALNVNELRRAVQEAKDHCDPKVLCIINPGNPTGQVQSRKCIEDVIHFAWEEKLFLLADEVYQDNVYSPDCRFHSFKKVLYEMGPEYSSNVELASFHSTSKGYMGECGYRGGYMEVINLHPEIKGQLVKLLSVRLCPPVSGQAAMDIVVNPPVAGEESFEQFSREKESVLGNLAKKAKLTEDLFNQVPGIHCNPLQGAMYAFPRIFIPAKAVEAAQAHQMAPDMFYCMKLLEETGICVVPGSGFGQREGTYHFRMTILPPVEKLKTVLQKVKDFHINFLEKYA
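Recombinant GPT2 (10ng/uL) with 250uM a-KG and 2mM L-alanine, 30 min at room temperature, in HEPES pH 7.5 buffer. Pyruvate detected by pyruvate oxidase/HRP/Amplex Red fluorescence after 30 min in the dark; AOA (50uM) as positive control.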
Of the large screens only hits and unclear results are named; the others gave an inactive call; ! = not active in a repeat. Hits are enriched below; roughly 10% of the tested compounds scored in any of these assays. Unless noted, calls follow the shape of the dose curve; as a rule, active = well fitted curve in the direction sought with a large enough effect; inconclusive = small, poorly fitted or top-dose-only effect, or another doubt; inactive = no such curve, though single readings can be large; an effect the other way counts as inactive or inconclusive.

Cc1noc(C)c1-c1cc2cc(CN(C)C)oc2c(N2CCN(Cc3ccccc3)CC2)n1	3T3 cytotox 35.5µM, HEK cytotox 50.1µM, GPT2 inh inconclusive
O=c1cc(-c2ccccn2)oc2c(-c3cn[nH]c3)nccc12	3T3 cytotox 11.2µM, HEK cytotox inconclusive
Cn1cccc1C(=O)N1CCC(N2C(=O)C3(CCCC3)C2c2ccccc2)CC1 (centres undefined)	HEK cytotox 45µM
COc1cccc(CN2Cc3cc(NS(=O)(=O)c4ccccc4)ccc3OCC2=O)c1OC	3T3 cytotox inconclusive, HEK cytotox inconclusive
CC(=O)N1CCC(Oc2ccccc2-c2nc(-c3ccccc3)no2)C1 (centres undefined)	3T3 cytotox inconclusive, HEK cytotox inconclusive
Cc1nc2c(c(-c3ccc(O)cc3)n1)CN(Cc1ccccc1)CCC2	3T3 cytotox inconclusive, HEK cytotox inconclusive
COc1ccc(-n2cc(CN3CCCC(O)C3)c(-c3cccc(F)c3)n2)cc1 (centres undefined)	3T3 cytotox inconclusive, HEK cytotox inconclusive, FLuc inh 28µM
Cc1ccc(C(=O)N2CCC3(CC2)C(=NC2CCCCC2)NC(=O)N3c2cc(F)cc(F)c2)cc1	3T3 cytotox 32µM (no result: hNpr1 antagonist, FLuc inh)
O=C1N[C@@H]2CCN(S(=O)(=O)c3ccccc3)[C@@H]2C(=O)N1c1ccc(F)cc1	none
CN(Cc1cccc(C(F)(F)F)c1)C(=O)Nc1ccc(Cl)cc1	3T3 cytotox 20µM, HEK cytotox 39.8µM
O=C(c1ccco1)N1CCCC(CCc2cccc(F)c2)C1 (centres undefined)	3T3 cytotox inconclusive, HEK cytotox 79µM
O=C(c1ccc(C(F)(F)F)cc1)N1CCC2(C1)C(=O)N(CCc1ccccc1)c1ccccc12 (centres undefined)	hNpr1 antagonist inconclusive, 3T3 cytotox 39.8µM!, HEK cytotox 31.6µM
O=C(c1ccc(-c2ccccc2)cc1)N1C[C@@H]2C[C@H](C1)c1ccc(NS(=O)(=O)c3cccc(F)c3)c(=O)n1C2	3T3 cytotox inconclusive, HEK cytotox 50.1µM, FLuc inh inconclusive
O=C(c1cccc2ncccc12)N1CCC2(CC1)Nc1ccccc1NC2=O	HEK cytotox inconclusive
CNc1cc2[nH]c(=O)n(-c3ccc(NC(=O)NS(=O)(=O)c4ccc(Cl)s4)cc3)c(=O)c2cc1F	none (no result: hNpr1 antagonist, 3T3 cytotox, HEK cytotox, FLuc inh)
CC(C)NC(=O)N1Cc2ccccc2OC2(CCN(C)CC2)C1	none
CC1(C)CC[C@]2(C(=O)O)CC[C@]3(C)C(=CCC4[C@@]5(C)C[C@H](O)[C@H](O[C@@H]6O[C@H](CO)[C@@H](O)[C@H](O)[C@H]6O)[C@@](C)(CO)C5[C@H](O)C[C@]43C)[C@@H]2C1 (some centres undefined)	none (no result: hNpr1 antagonist, 3T3 cytotox, HEK cytotox, FLuc inh)
COc1ccc(C(=O)Nc2ccc([C@H]3OCC(=O)N(Cc4ccncc4)[C@@H]3CO)cc2)cc1OC	3T3 cytotox 89.1µM
CN(C)c1cccc(C(=O)N2CCC(n3cc(-c4nc(-c5ccccc5)no4)nn3)C2)c1 (centres undefined)	hNpr1 antagonist inconclusive, 3T3 cytotox inconclusive, HEK cytotox 28.2µM, FLuc inh 31.6µM
C=C(C(=O)OC)C1C(O)CC2(C)C(=O)CCC(O)(CO)C2C1O (centres undefined)	none (no result: hNpr1 antagonist, 3T3 cytotox, HEK cytotox, FLuc inh)
O=C(Nc1ccccc1)Nc1ccc([C@H]2OCC(=O)N(Cc3ccc(F)cc3)[C@@H]2CO)cc1	3T3 cytotox inconclusive, HEK cytotox 39.8µM
Cc1ccccc1C(=O)NC1CCN(Cc2ccc(-c3ccsc3)cc2)C1 (centres undefined)	3T3 cytotox inconclusive, HEK cytotox 79µM (no result: hNpr1 antagonist, FLuc inh)
COc1ccccc1OCCNC(=O)[C@]12CCCC[C@@H]1N(C)C(=O)CC2	none
O=C(NC1CCN(c2cc(-c3ccc(Cl)cc3)[nH]n2)CC1)c1cccc(F)c1	HEK cytotox inconclusive
O=C(Nc1nnc(Cc2ccccc2)s1)C1CC(=O)N(c2n[nH]c3cccc(F)c23)C1 (centres undefined)	none
COc1ccc(C(=O)N2CCCCCCNC(=O)[C@@H]3C[C@@H](c4nc(C(C)C)no4)C[C@@H]32)cc1	3T3 cytotox inconclusive, GPT2 inh inconclusive
COC1CCN(C(=O)c2ccnc(-c3nnc4ccc(N(C)c5ccccc5)nn34)c2)CC1	3T3 cytotox 3.55µM, HEK cytotox inconclusive
COc1cccc(CCC2CCCN(C(=O)c3ccsc3)C2)c1 (centres undefined)	3T3 cytotox inconclusive, HEK cytotox inconclusive
O=C1NCc2ccccc2CC12CCN(Cc1ccc(Cl)s1)C2 (centres undefined)	HEK cytotox inconclusive (no result: hNpr1 antagonist, FLuc inh)
COc1ccc(CN2Cc3cc(NC(=O)c4cc(OC)cc(OC)c4)ccc3OC(C)C2=O)cc1 (centres undefined)	3T3 cytotox inconclusive, HEK cytotox 20µM
O=C(NCC1CCN(c2cc(-c3ccc(F)cc3)[nH]n2)CC1)c1cc(C2CC2)[nH]n1	3T3 cytotox inconclusive, HEK cytotox inconclusive, FLuc inh inconclusive, GPT2 inh inconclusive
COCC(=O)N1CCC(N2C(=O)c3c(c(C)nn3-c3ccccc3)C2C)CC1 (centres undefined)	3T3 cytotox 28µM! (no result: hNpr1 antagonist, FLuc inh, GPT2 inh)
Cc1nccn1C1CN(C(=O)c2ccc3cc[nH]c3c2)C1	none (no result: hNpr1 antagonist, FLuc inh)
CCCn1cc(-c2ccncc2)cc1C(=O)N1CCN(c2ccccc2F)CC1	3T3 cytotox inconclusive, HEK cytotox 44.7µM
COc1cccc(CN2Cc3c(CNc4cccc(C(F)(F)F)c4)nnn3CCC2=O)c1	3T3 cytotox inconclusive, HEK cytotox inconclusive
CCn1nccc1C(=O)N1CCCn2ccnc2C1c1ccccc1 (centres undefined)	none
O=C(NCc1cccc(F)c1)N1CCC(OC2CCN(Cc3ccccc3)CC2)CC1	none
COc1ccc(CCN(C)C(=O)CC(c2cccc(F)c2)c2cn(C)c3ccccc23)cc1OC (centres undefined)	3T3 cytotox inconclusive, HEK cytotox 40µM
COc1ccc(NC(=O)COc2ccc(NC(=O)C3CC3)cn2)cc1	none
CSCC(=O)N1C[C@@H](C(=O)O)[C@H](c2ccc3c(c2)OCO3)C1	none
Cc1ccsc1CN1CCC(Oc2ccccc2-c2nc(-c3ccncc3)no2)C1 (centres undefined)	3T3 cytotox 31.6µM, HEK cytotox 25.1µM, FLuc inh inconclusive
Cc1cc(C)c(C)c(S(=O)(=O)NC2CCN(c3ccc(=O)n(CC4CC4)n3)CC2)c1C	hNpr1 antagonist inconclusive, 3T3 cytotox inconclusive, HEK cytotox 32µM
CN(C)c1ccc(CN2CC[C@H](c3nc4c(C(N)=O)cccc4[nH]3)C2)cc1	hNpr1 antagonist inconclusive, 3T3 cytotox 100µM, HEK cytotox 70.8µM
Cc1nn(-c2ccccc2)c2c1C(C)N(C1CCN(C(=O)c3ccccc3)CC1)C2=O (centres undefined)	3T3 cytotox inconclusive, HEK cytotox 35µM (no result: hNpr1 antagonist, FLuc inh, GPT2 inh)
COc1ccc(OCC2CCCN(C(=O)c3cn(C4CCCCC4)nn3)C2)cc1 (centres undefined)	3T3 cytotox inconclusive, HEK cytotox inconclusive, FLuc inh 31.6µM, GPT2 inh inconclusive
Cc1ccc(C(=O)NC2CCN(C(=O)N3CC4CC(C3)[C@H]3CCCC(=O)N3C4)CC2)s1 (some centres undefined)	none
Cc1ccsc1-c1[nH]nc2ncc(-c3c(C)noc3C)nc12	3T3 cytotox inconclusive, HEK cytotox inconclusive
